PubChem BioAssay (NCI)
The panel holds about 79,000 compounds, 15% with a hit somewhere; the sample as a whole holds those more often. Active and inactive are the calls of the source. Cut-off read from the data, not from the text of the source: active = growth inhibition above about 70%; inactive = the rest.

Test: NCI Yeast Anticancer Drug Screen. Data for the rad52 strain (AID 147);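 note: 0% = growth of vehicle-treated control cultures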
Conditions: S. cerevisiae rad52 mutant growth inhibition, stronger effect = higher value
Method: Growth inhibition of yeast strains with defined genetic alterations is measured as a screen for potential anti-cancer activity. Selected strains with alterations in DNA damage repair or cell cycle control were exposed to compounds and growth inhibition was measured relative to vehicle treated controls. The strain used in this assay is rad52

Measured: growth inhibition

COc1cc(O)c2c(O)c3c(c4c2c1[C@]1(C4)C(C)=CCCC1(C)C)[C@H](O)[C@@]1(O)CC(=O)C(C(N)=O)=C(O)[C@@]1(O)C3=O
inactive: at 1.2 µM -1%
active: at 3.7 µM 92% | at 11.0 µM 98% | at 33.0 µM 98% | at 100.0 µM 95%

c1cc2c(cc1C1OC[C@H]3[C@@H](c4ccc5c(c4)OCO5)OC[C@@H]13)OCO2 (stereo not given in full)
inactive: at 1.2 µM -9% | at 3.7 µM -16% | at 11.0 µM -3% | at 33.0 µM -1% | at 100.0 µM -6%

NNc1ccccc1Cl
active: at 3.7 µM 72% | at 11.0 µM 78% | at 33.0 µM 95% | at 100.0 µM 96%
inactive: at 1.2 µM 40%

Nc1nnc(N)n1-n1c(N)nnc1N
inactive: at 1.2 µM -2% | at 3.7 µM -2% | at 11.0 µM -1% | at 33.0 µM 0% | at 100.0 µM 10%

c1ccc(N=c2nc(N3CCOCC3)ss2)cc1
inactive: at 1.2 µM -3% | at 3.7 µM 3% | at 11.0 µM 27%
active: at 33.0 µM 98% | at 100.0 µM 99%

COC(=O)c1c(C)ccc2c(O)c3c(cc12)C(=O)c1c2c(cc(O)c1C3=O)C1(C)OC(C)(O2)C(O)C(N(C)C)C1O (stereo not given)
active: at 33.0 µM 94% | at 100.0 µM 91%
inactive: at 1.2 µM 2% | at 3.7 µM 17% | at 11.0 µM 68%

CC(C)CC(NC(=O)C(N)C(C)C)C(=O)NC(CCCCN)C(=O)Nc1ccc(N(CCCl)CCCl)cc1 (stereo not given)
inactive: at 1.2 µM 8% | at 3.7 µM 28% | at 11.0 µM 32% | at 33.0 µM 23% | at 100.0 µM 18%

CCOP(=O)(CC(C)P(=O)(OCC)OCC)OCC.C[CH2][Sn]([Cl])([Cl])[CH2]C (stereo not given)
active: at 33.0 µM 79% | at 100.0 µM 94%
inactive: at 1.2 µM -4% | at 3.7 µM -1% | at 11.0 µM 19%
